Inconclusive results are not listed. Active and inactive are the calls of the source. How the source made its calls, unless noted: active means hit-call score of the fitted dose curve at least 0.9, where 1 is the maximum; inactive means score below 0.9.
Columns and labels:
[1] = read-out: Interleukin-8 (IL8), CXCL8 (gene 3576); assay: BSK_3C_IL8: BioMAP Diversity Plus: 3C Assay for Interleukin-8 (IL8) Biomarker Activity (AID 2283020); conditions: primary human endothelial cells (HUVEC); actives raise or lower the signal
In short: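 ELISA read-out of IL-8 from human umbilical vein endothelium, measured 24 h after chemical dosing. Activity is expressed relative to DMSO negative control, with both increases and decreases fitted.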

[2] = read-out: Monokine induced gamma interferon (MIG), CXCL9 (gene 4283); assay: BSK_3C_MIG: BioMAP Diversity Plus: 3C Assay for Monokine induced gamma interferon (MIG) Biomarker Activity (AID 2283021); conditions: primary human endothelial cells (HUVEC); actives raise or lower the signal
In short: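 Read-out is ELISA detection of MIG on human umbilical vein endothelial cells, taken 24 h after dosing. Gain or loss of signal was scored relative to DMSO controls using bidirectional curve fitting.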

[3] = BSK_3C_SRB: Viability Assessment in the BioMAP Diversity Plus: 3C Assay (AID 2283023); conditions: primary human endothelial cells (HUVEC);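 further: fitted both ways against DMSO so a hit may be signal rise or drop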
In short: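 HUVEC, 24 h post-dose; 10% TCA fix, 0.1% SRB stain, A560 nm. Bidirectional curve fit vs DMSO negative control.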

[4] = read-out: Matrix Metallopeptidase 1 (MMP1), MMP1 (gene 4312); assay: BSK_BE3C_MMP1: BioMAP Diversity Plus: BE3C Assay for Matrix Metallopeptidase 1 (MMP1) Biomarker Activity (AID 2283024); conditions: primary human bronchial epithelial cells; actives raise or lower the signal
In short: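 Human bronchial epithelial cells (BE3C system) exposed to compound for 24 h; MMP1 then quantified by ELISA. Activity was fitted in both directions relative to DMSO.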

[5] = read-out: Pselectin, SELP (gene 6403); assay: BSK_4H_Pselectin: BioMAP Diversity Plus: 4H Assay for Pselectin Biomarker Activity (AID 2283026); conditions: primary human endothelial cells (HUVEC); actives raise or lower the signal
In short: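 ELISA read-out of P-selectin on human umbilical vein endothelium after 24 h of dosing. Values derive from bidirectional fitting relative to DMSO. Parallel SRB protein staining flagged overt cytotoxicity.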

[6] = BSK_4H_SRB: Viability Assessment in the BioMAP Diversity Plus: 4H Assay (AID 2283027); conditions: primary human endothelial cells (HUVEC);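 further: cells exposed to compound for 24 h before staining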
In short: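 Human umbilical vein endothelial cells were dosed with chemical and, after 24 h, fixed with 10% TCA, stained with 0.1% sulforhodamine B, and read at 560 nm to give total protein as a cytotoxicity measure. Bidirectional fitting relative to DMSO control.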

[7] = BSK_BE3C_SRB: Viability Assessment in the BioMAP Diversity Plus: BE3C Assay (AID 2283028); conditions: primary human bronchial epithelial cells
In short: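 Primary human bronchial epithelium; chemical dosing, 24 h; 10% TCA fix, 0.1% SRB stain, A560; bidirectional fit vs DMSO baseline.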

[8] = read-out: Thrombomodulin, THBD (gene 7056); assay: BSK_3C_Thrombomodulin: BioMAP Diversity Plus: 3C Assay for Thrombomodulin Biomarker Activity (AID 2283029); conditions: primary human endothelial cells (HUVEC); actives raise or lower the signal
In short: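 Read-out is ELISA of thrombomodulin on human umbilical vein endothelium 24 h after chemical dosing. Gain or loss of signal is scored relative to DMSO. Overt cytotoxicity is checked in parallel cultures by sulforhodamine B staining.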

[9] = read-out: Urokinase-type plasminogen activator receptor (uPAR), PLAUR (gene 5329); assay: BSK_4H_uPAR: BioMAP Diversity Plus: 4H Assay for Urokinase-type plasminogen activator receptor (uPAR) Biomarker Activity (AID 2283030); conditions: primary human endothelial cells (HUVEC); actives raise or lower the signal
In short: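 HUVEC, 24 h post-dose; uPAR by ELISA; bidirectional fit vs DMSO baseline.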

[10] = read-out: Vascular endothelial growth factor receptor 2 (Homo sapiens) (UniProt P35968); assay: BSK_4H_VEGFRII: BioMAP Diversity Plus: 4H Assay for Vascular endothelial growth factor receptor 2 (VEGFR2) Biomarker Activity (AID 2283031); conditions: primary human endothelial cells (HUVEC); actives raise or lower the signal
In short: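 HUVEC (human primary), 4H system; 24 h post-dose; VEGFRII by ELISA; bidirectional curve fit vs DMSO baseline; gain or loss of signal scored.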

[11] = read-out: Human Leukocyte Antigen - DR isotype (HLADR), HLA-DRA (gene 3122); assay: BSK_BE3C_HLADR: BioMAP Diversity Plus: BE3C Assay for Human Leukocyte Antigen - DR isotype (HLADR) Biomarker Activity (AID 2283032); conditions: primary human bronchial epithelial cells; actives raise or lower the signal
In short: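 ELISA read-out of HLA-DR on human lung bronchial epithelial primary cells, measured 24 h post-dosing. Both increases and decreases were scored relative to DMSO vehicle.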

[12] = read-out: Vascular cell adhesion molecule 1 (VCAM1), VCAM1 (gene 7412); assay: BSK_4H_VCAM1: BioMAP Diversity Plus: 4H Assay for Vascular cell adhesion molecule 1 (VCAM1) Biomarker Activity (AID 2283033); conditions: primary human endothelial cells (HUVEC); actives raise or lower the signal;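 further: cell-surface VCAM-1 protein measured by ELISA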
In short: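 ELISA read-out of VCAM-1 on human umbilical vein endothelium 24 hours after chemical dosing; gain or loss of signal was fitted relative to DMSO, with sulforhodamine B staining of parallel cultures flagging overt cytotoxicity.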

[13] = read-out: Interferon-gamma inducible Protein 10 (IP10), CXCL10 (gene 3627); assay: BSK_BE3C_IP10: BioMAP Diversity Plus: BE3C Assay for Interferon-gamma inducible Protein 10 (IP10) Biomarker Activity (AID 2283034); conditions: primary human bronchial epithelial cells; actives raise or lower the signal
In short: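 Chemical is dosed onto human lung bronchial epithelial primary cells, cultures are incubated 24 h, and IP-10 is then quantified by ELISA. Gain or loss of signal is fitted in both directions relative to DMSO.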

[14] = read-out: Monokine induced gamma interferon (MIG), CXCL9 (gene 4283); assay: BSK_BE3C_MIG: BioMAP Diversity Plus: BE3C Assay for Monokine induced gamma interferon (MIG) Biomarker Activity (AID 2283035); conditions: primary human bronchial epithelial cells; actives raise or lower the signal;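 further: MIG protein measured by ELISA in BE3C cultures after 24 h of dosing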
In short: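 ELISA read-out of MIG in human lung bronchial epithelial primary cultures, 24 h post-dosing. Bidirectional curve fit vs DMSO baseline.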

[15] = read-out: Transforming growth factor beta 1 (TGFb1), TGFB1 (gene 7040); assay: BSK_BE3C_TGFb1: BioMAP Diversity Plus: BE3C Assay for Transforming growth factor beta 1 (TGFb1) Biomarker Activity (AID 2283036;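 further: TGF-b1 protein level measured by ELISA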); conditions: primary human bronchial epithelial cells; actives raise or lower the signal
In short: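 Primary human lung bronchial epithelial cells; compound exposure 24 h; TGF-b1 by ELISA; bidirectional fit, DMSO baseline. Parallel SRB total-protein staining for cytotoxicity.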

[16] = read-out: urokinase plasminogen activator (uPA), PLAU (gene 5328); assay: BSK_BE3C_uPA: BioMAP Diversity Plus: BE3C Assay for urokinase plasminogen activator (uPA) Biomarker Activity (AID 2283038); conditions: primary human bronchial epithelial cells; actives raise or lower the signal;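 further: uPA protein level quantified by ELISA in cell cultures; uPA read one day after compound addition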
In short: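 ELISA read-out of uPA in human lung primary bronchial epithelial cultures, 24 h post-dosing. Gain or loss of signal fitted bidirectionally relative to DMSO baseline; cytotoxicity checked in parallel cultures via SRB total protein stain.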

[17] = read-out: Urokinase-type plasminogen activator receptor (uPAR), PLAUR (gene 5329); assay: BSK_BE3C_uPAR: BioMAP Diversity Plus: BE3C Assay for Urokinase-type plasminogen activator receptor (uPAR) Biomarker Activity (AID 2283039); conditions: primary human bronchial epithelial cells; actives raise or lower the signal;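 further: uPAR protein level measured by ELISA on the cells; cells exposed to compound for one day before measurement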
In short: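 Human bronchial epithelial primary cells; chemical exposure 24 h; uPAR by ELISA; bidirectional fit vs DMSO control.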

[18] = read-out: Interleukin-6 (IL6), IL6 (gene 3569); assay: BSK_CASM3C_IL6: BioMAP Diversity Plus: CASM3C Assay for Interleukin-6 (IL6) Biomarker Activity for (AID 2283040); conditions: primary human coronary artery smooth muscle cells; actives raise or lower the signal
[19] = target: human Vitamin D Receptor (VDR), VDR (gene 7421) (UniProt P11473); assay: ATG_VDR_TRANS: Attagene TRANS-FACTORIAL HepG2 Assay for human Vitamin D Receptor (VDR) (AID 2283022; active means hit-call score of the fitted dose curve at least 0.9, where 1 is the maximum)
Chain of human Vitamin D Receptor (VDR), VDR (gene 7421) (P11473 whole entry, looked up, the tested form may be a part): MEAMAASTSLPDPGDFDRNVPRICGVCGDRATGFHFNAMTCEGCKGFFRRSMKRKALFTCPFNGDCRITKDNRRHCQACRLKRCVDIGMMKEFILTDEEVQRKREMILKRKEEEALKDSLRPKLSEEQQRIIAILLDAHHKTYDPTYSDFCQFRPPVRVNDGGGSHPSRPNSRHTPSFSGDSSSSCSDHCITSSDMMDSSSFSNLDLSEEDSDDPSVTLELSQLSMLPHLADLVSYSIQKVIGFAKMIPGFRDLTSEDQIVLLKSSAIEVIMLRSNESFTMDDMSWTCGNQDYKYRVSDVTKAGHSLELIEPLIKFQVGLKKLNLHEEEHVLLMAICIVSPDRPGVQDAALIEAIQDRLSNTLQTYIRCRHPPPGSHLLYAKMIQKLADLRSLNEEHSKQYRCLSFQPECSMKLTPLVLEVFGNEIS
In short: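 RT-PCR/capillary electrophoresis read-out of reporter mRNA induction in transiently transfected HepG2; 24 h dosing; chimeric NR-Gal4 (TRANS format); gain-of-signal fit against DMSO baseline.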

[20] = read-out: Plasminogen activator inhibitor-1 (PAI1), SERPINE1 (gene 5054); assay: BSK_BE3C_PAI1: BioMAP Diversity Plus: BE3C Assay for Plasminogen activator inhibitor-1 (PAI1) Biomarker Activity (AID 2283037); conditions: primary human bronchial epithelial cells; actives raise or lower the signal
In short: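 Primary human lung bronchial epithelial cells; chemical dosing; 24 h; PAI-1 measured by ELISA; bidirectional fit referenced to DMSO as negative control.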

Measured: AC50

CC(C)(C)c1cc(CCC(=O)NCCCCCCNC(=O)CCc2cc(C(C)(C)C)c(O)c(C(C)(C)C)c2)cc(C(C)(C)C)c1O
active: [13] 0.121 µM
not listed: [19] | [20]
inactive: all other assays above

NC(=O)C(F)(F)C(F)(F)C(F)(F)C(F)(F)C(N)=O
not listed: [15] | [17]
inactive: all other assays above

OCC(O)CC(F)(F)C(F)(F)C(F)(F)C(F)(F)C(F)(F)C(F)(F)C(F)(F)C(F)(F)F (stereo unspecified)
not listed: [15] | [17]
inactive: all other assays above

CCN(CC)c1ccc2c(c1)Oc1cc(N(CC)CC)ccc1C21OC(=O)c2ccccc21
active: [1] 4.05 µM | [3] 5.74 µM | [13] 1.98 µM
not listed: [17] | [19] | [20]
inactive: all other assays above

Cc1cnccn1
not listed: [17] | [19] | [20]
inactive: all other assays above

O=C(O)CCC(F)(F)C(F)(F)C(F)(F)F
not listed: [15] | [20]
inactive: all other assays above
